According to PubChem BioAssay (NCATS):
Results filed as inconclusive are left out. The source made the active and inactive calls. The call rests on the fitted dose curve; in most records, active means well fitted curve in the direction sought with a large enough effect; inconclusive means small, poorly fitted or top-dose-only effect, or another doubt; inactive means no such curve, though single readings can be large; an effect the other way counts as inactive or inconclusive.

Key:
[1] = HEK293 18hr Apoptosis Induction qHTS against the NCATS CANVASS Library (AID 1347357)
Outline: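 HEK293 cells (500/well, DMEM + 10% FBS) treated with an 11-point series for 18 h at 37 degrees C. Caspase-3/7 activity read by Caspase-Glo luminescence after 15 min at room temperature.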

[2] = HPAF-II 12hr Apoptosis Induction qHTS against the NCATS CANVASS Library (AID 1347358)
Outline: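 Apoptosis in HPAF-II pancreatic cancer cells is scored as caspase 3/7 luminescence following a 12-hour exposure to an 11-point compound series.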

[3] = HEK293 24hr Apoptosis Induction qHTS against the NCATS CANVASS Library (AID 1347359)
Outline: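 HEK293 cells (500/well, DMEM + 10% FBS) were exposed to compounds in an 11-point series for 24 hours at 37 degrees C, then caspase-3/7 activity was read by Caspase-Glo DEVD luciferase luminescence after 15 min.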

[4] = HPAF-II 18hr Apoptosis Induction qHTS against the NCATS CANVASS Library (AID 1347360)
Outline: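 HPAF-II cells at 500/well were exposed for 18 h at 37 C to an 11-point compound series. Caspase-3/7 activity was read by Caspase-Glo luminescence after 15 min at RT.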

[5] = HEK293 12hr Apoptosis Induction qHTS against the NCATS CANVASS Library (AID 1347361)
Outline: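 HEK293 cells (500/well) were exposed to an 11-point qHTS concentration series for 12 hours at 37 degrees C. Caspase-3/7 activity was then read by DEVD-substrate luciferase luminescence after 15 min at room temperature.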

[6] = tested on: NAD(P)H diaphorase (Clostridium kluyveri); assay: Diaphorse counterscreen qHTS: Assay Interference Panel against the NCATS CANVASS Library (AID 1347362)
Outline: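 Clostridium kluyveri diaphorase in PBS with 0.01% Tween-20 was preincubated 15 min at room temperature in the dark with compounds (11-point series). Resorufin fluorescence (ex 525/20, em 598/25) was read 5 min after adding resazurin/NADH.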

[7] = biological target: Luciferin 4-monooxygenase (Photinus pyralis) (UniProt P08659); assay: Firefly luciferase counterscreen qHTS: Assay Interference Panel against the NCATS CANVASS Library (AID 1347363); further: series mostly up to about 57 µM
Luciferin 4-monooxygenase (Photinus pyralis), sequence (P08659 whole entry, looked up): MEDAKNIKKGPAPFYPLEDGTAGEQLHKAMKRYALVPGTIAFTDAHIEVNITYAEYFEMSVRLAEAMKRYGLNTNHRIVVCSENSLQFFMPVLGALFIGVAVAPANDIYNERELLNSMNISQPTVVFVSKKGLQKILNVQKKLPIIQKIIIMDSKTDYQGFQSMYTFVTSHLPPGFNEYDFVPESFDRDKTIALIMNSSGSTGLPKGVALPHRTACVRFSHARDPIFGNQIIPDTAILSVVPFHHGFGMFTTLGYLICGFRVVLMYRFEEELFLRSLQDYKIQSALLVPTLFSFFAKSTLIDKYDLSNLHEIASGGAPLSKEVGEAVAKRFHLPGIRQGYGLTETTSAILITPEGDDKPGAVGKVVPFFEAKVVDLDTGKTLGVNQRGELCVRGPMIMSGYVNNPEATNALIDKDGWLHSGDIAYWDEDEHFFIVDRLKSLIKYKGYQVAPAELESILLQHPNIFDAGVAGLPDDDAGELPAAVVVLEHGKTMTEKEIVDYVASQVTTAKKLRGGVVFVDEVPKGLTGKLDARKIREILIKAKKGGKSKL
Description: Natural products and their derivatives continue to be wellsprings of nascent therapeutic potential. However, many laboratories have limited resources for biological evaluation, leaving their previously isolated or synthesized compounds largely or completely untested. To address this issue, the Canvass library of natural products was assembled (https://tripod.nih.gov/canvass), in collaboration with academic and industry researchers, for quantitative high-throughput screening (qHTS) across a diverse set of cell-based and biochemical assays. The pure (>85% purity by liquid chromatography/mass spectrometry [LC/MS]) Canvass library of 346 natural products were submitted by 45 academic laboratories and companies around the world. […] The library was formatted into 1536-well plates and evaluated in 50 qHTS (in an 11-pnt concentration series) bioassays with broad scope of disease-relevant mechanisms. The resulting data set from 50 different assays was then systematically analyzed to identify overall trends and specific natural products with interesting biological activities. […] The assay measures the relative levels of luminescence, to identify compounds that inhibit the activity of luciferase. […]
Luciferase Interference counterscreen protocol 1. […] Luminescence signal was acquired via the ViewLux plate reader (PerkinElmer) using a clear emission filter and a 2 second exposure, 2x binning settings.

[8] = KB-8-5-11 Cancer Cell Toxicity qHTS against the NCATS CANVASS Library (AID 1347364); further: series mostly up to about 46 µM; nearly all actives have a fitted effect of over 75% in size
Outline: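 Natural products were titrated in 11 points onto KB-8-5-11 cells, 500 per well, and cytotoxicity was scored from CellTiter-Glo luminescence after 72 hr culture.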

[9] = KB-3-1 Cancer Cell Toxicity qHTS against the NCATS CANVASS Library (AID 1347366); further: series mostly up to about 46 µM; nearly all actives have a fitted effect of over 75% in size
Outline: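 KB-3-1 cells (500/well) in DMEM with 10% FBS were exposed to compounds for 72 h at 37C. Viability was read by CellTiter-Glo luminescence.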

[10] = qHTS for ATAD5 Agonist screened against the NCATS CANVASS Library (AID 1347367);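 further: luciferase reporter driven by ATAD5 which rises upon DNA damage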
Outline: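 Luciferase reporter under ATAD5 control, stably integrated in HEK293T cells (2000/well). Compounds (11 points) incubated 16 h at 37C; viability read first by CellTiter-Fluor, then luminescence reporting ATAD5 activation. MMS positive control.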

Measured: outcome

COc1ccc2[nH]cc(CCNC(C)=O)c2c1
inactive: all assays above
